According to PubChem BioAssay (NCATS):
Inconclusive results are not listed. Active and inactive are the calls of the source. Unless noted, calls come from the whole dose curve; as a rule, active = well fitted curve in the direction sought with a large enough effect; inconclusive = small, poorly fitted or top-dose-only effect, or another doubt; inactive = no such curve, though single readings can be large; an effect the other way counts as inactive or inconclusive.

How the values were obtained:
[1] = AP1 Signaling Pathway (AID 357; active = well fitted curve in either direction with a large enough effect, not every such curve was filed as active;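 note: ME-180 reporter cells stimulated with EGF at its EC50 level; % is set by controls: 0 for no effect and ±100 for the full control effect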); details: ME-180 AP-1-bla reporter, EGF-induced, beta-lactamase ratio, 5 h; at 7.69 µM (top of the series) unless noted
How it was run: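 Cells are seeded overnight, exposed to compound titrations and an EC50 level of EGF for 5 hours at 37 °C, then loaded with CCF4 dye for 2.5 hours. Beta-lactamase activity under the AP-1 element is read as a blue/green ratio.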

[2] = biological target: Cytochrome P450 1A2 (Homo sapiens) (UniProt P05177); test: p450-cyp1a2 (AID 410; calls by dose curve;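 note: -100% = full effect of reference inhibitor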)
Cytochrome P450 1A2 (Homo sapiens), sequence (P05177 whole entry, looked up): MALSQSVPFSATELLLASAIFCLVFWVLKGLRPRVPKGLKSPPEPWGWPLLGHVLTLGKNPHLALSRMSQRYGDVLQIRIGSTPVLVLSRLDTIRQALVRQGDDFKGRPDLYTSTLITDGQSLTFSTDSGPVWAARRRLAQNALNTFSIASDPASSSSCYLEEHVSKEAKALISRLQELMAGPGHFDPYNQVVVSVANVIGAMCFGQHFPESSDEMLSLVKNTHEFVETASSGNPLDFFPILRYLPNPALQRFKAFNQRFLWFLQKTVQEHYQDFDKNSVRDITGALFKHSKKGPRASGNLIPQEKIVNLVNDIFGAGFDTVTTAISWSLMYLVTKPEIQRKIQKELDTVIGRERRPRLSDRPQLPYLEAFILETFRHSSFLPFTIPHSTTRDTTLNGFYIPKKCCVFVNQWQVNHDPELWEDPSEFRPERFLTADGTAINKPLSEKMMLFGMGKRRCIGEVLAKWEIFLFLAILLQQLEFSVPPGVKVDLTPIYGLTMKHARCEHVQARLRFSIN
How it was run: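 Read-out is luminescence from luciferin produced by CYP1A2 demethylation of Luciferin-ME (100uM, at Km). Detection reagent stopped the 60 min NADPH-dependent reaction; signals were normalized to 57 uM furafylline.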

[3] = NFAT Signaling Pathway (AID 444; active = well fitted curve in either direction with a large enough effect, not every such curve was filed as active;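 note: carbachol stimulus at about its EC50 of 1 µM final; % is set by controls: 0 for no effect and ±100 for the full control effect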); details: Jurkat NFAT-bla M1, carbachol, beta-lactamase ratio, 5 h; at 7.69 µM (top of the series) unless noted
How it was run: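 Jurkat cells with NFAT-driven β-lactamase reporter and co-expressed M1 receptor, stimulated with carbachol (final 1 uM, ~EC50), compound titration, 5 h at 37 °C. CCF4 loaded 1 h at RT; 460/530 nm ratio gave %activity and AC50.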

[4] = Stat Signaling Pathway (AID 446; active = well fitted curve in either direction with a large enough effect, not every such curve was filed as active;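 note: ME-180 cervical cancer cells given 40 pM IL-6 alongside compound; SIE-controlled beta-lactamase reporter measured as 460/530 nm FRET emission ratio; % is set by controls: 0 for no effect and ±100 for the full control effect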); details: ME-180 (cervical carcinoma) SIE beta-lactamase reporter, IL-6 stimulated, 5 h; at 7.69 µM (top of the series) unless noted
How it was run: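 Emission at 460 and 530 nm (excitation 405 nm) reports SIE-controlled beta-lactamase in ME-180 cells. Cells received compound with 40 pM IL-6 for 5 hrs at 37 C; data scaled between 300 pM IL-6 and 125 nM JAK-inhibitor controls.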

[5] = biological target: Glucocorticoid receptor (Homo sapiens) (UniProt P04150); test: GR-GFP Redistribution (AID 450;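 active = compounds whose dose series gives a full or clear partial fitted curve of increased nuclear translocation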; note: potency is the fitted concentration of half-maximal effect); details: U2OS GR-GFP nuclear translocation, laser cytometry, 2 h
Glucocorticoid receptor (Homo sapiens), sequence (P04150 whole entry, looked up, the tested form may be a part): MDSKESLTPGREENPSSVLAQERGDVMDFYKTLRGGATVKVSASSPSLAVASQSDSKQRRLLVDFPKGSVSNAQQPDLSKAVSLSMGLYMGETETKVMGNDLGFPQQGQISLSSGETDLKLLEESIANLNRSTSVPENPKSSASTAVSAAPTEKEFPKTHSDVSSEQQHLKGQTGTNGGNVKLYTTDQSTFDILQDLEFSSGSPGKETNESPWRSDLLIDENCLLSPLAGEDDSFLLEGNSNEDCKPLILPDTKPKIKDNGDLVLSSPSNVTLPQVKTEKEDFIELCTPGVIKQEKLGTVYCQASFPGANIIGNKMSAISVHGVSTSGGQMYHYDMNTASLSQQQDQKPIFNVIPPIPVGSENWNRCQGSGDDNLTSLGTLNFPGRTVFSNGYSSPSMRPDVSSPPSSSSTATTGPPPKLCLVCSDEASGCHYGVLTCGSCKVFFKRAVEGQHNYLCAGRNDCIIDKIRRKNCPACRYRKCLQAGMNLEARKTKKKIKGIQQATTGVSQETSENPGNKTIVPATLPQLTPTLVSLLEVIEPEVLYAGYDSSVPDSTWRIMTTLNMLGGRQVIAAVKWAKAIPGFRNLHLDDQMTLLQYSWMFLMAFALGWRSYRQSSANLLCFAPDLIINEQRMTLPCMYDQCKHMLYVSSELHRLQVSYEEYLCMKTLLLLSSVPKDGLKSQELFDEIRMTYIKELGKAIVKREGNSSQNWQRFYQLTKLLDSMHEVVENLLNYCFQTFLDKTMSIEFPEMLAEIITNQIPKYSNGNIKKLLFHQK

[6] = biological target: Glucocorticoid receptor (Homo sapiens) (UniProt P04150); test: GR-EFC Redistribution (AID 451; calls by dose curve; note: potency is the fitted concentration of half-maximal effect); details: CHO-K1 GR-EFC translocation, beta-gal luminescence, 2 h
How it was run: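 CHO-K1 cells expressing nuclear EA and GR-ED fragments of b-gal; compounds titrated up to 46 uM final, 2 h at 37 C. GR nuclear translocation read as complemented b-gal luminescence after 1 h RT detection.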

[7] = biological target: Mitogen-activated protein kinase 10 (Mus musculus) (UniProt Q61831); test: JNK3 AlphaScreen Assay (AID 530; active = well fitted curve in either direction with a large enough effect, not every such curve was filed as active;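 note: kinase came from lysate of stimulated human HepG2 cells; signal reports phosphorylation of biotinylated GST-cJun 1-79 at Ser73 with 10 µM ATP; % is set by controls: 0 for no effect and ±100 for the full control effect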)
How it was run: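 HepG2 lysate (IL-1b/TNFa pre-activated) + biotin-GST-cJun 1-79 + anti-pSer73 cJun; cpd titration, 15 min RT; ATP 10 uM start; Tris pH 7.6, MgCl2, DTT, vanadate; beads in EDTA buffer; AlphaScreen.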

[8] = biological target: 3',5'-cyclic-AMP phosphodiesterase 4B (Homo sapiens) (UniProt Q07343); test: qHTS Assay for Inhibitors of PDE-IV (AID 607; active = well fitted activation curve with a large enough effect in the main read-out, with a control signal flat, not every such curve was filed as active; note: % of control where 0% means no effect)
3',5'-cyclic-AMP phosphodiesterase 4B (Homo sapiens), sequence (Q07343 whole entry, looked up): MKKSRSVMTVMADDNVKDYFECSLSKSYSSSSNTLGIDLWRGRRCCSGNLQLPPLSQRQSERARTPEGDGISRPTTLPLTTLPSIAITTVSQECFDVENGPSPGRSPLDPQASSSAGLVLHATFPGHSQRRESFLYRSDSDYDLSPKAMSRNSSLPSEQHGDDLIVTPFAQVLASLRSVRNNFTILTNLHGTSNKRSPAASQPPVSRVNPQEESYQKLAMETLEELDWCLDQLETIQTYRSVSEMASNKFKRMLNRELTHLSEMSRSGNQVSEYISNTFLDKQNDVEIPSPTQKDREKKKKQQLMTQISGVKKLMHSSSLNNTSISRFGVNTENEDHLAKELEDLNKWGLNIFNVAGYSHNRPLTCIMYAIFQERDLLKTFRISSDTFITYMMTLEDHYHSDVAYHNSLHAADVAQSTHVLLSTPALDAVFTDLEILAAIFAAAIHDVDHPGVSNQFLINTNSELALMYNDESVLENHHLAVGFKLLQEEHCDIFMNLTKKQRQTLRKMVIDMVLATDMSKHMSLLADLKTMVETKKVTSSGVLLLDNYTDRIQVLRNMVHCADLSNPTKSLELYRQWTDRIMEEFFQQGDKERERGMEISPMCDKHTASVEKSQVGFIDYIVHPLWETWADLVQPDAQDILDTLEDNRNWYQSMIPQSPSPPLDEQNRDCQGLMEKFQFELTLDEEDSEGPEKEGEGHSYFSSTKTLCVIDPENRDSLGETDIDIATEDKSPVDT
How it was run: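 The readout is membrane depolarisation from a cAMP-sensing CNG channel, detected with a potential dye at ex 535/em 590. Cells were HEK293-derived (endogenous PDE-IV) at 1000 cells/well, titrated up to 22.9 uM final.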

[9] = biological target: Cytochrome P450 3A4 (Homo sapiens) (UniProt P08684); test: qHTS Assay for Inhibitors and Substrates of Cytochrome P450 3A4 (AID 884); note: % is set by controls: 0 for no effect and ±100 for the full control effect; nearly all actives have a fitted effect of over 50% in size
Cytochrome P450 3A4 (Homo sapiens), sequence (P08684 whole entry, looked up): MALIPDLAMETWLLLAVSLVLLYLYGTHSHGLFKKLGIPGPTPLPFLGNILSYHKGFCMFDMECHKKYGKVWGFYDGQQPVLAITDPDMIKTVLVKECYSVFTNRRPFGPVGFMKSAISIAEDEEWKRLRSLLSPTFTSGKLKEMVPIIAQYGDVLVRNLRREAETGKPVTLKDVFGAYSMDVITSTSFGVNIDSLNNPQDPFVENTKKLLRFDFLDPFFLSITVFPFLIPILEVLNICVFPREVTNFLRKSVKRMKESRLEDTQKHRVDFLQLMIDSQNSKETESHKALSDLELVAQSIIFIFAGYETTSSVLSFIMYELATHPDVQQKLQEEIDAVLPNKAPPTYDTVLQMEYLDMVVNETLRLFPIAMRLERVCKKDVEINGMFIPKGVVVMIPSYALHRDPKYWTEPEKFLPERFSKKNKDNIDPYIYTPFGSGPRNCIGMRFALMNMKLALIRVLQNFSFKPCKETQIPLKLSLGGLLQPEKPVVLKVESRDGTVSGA
How it was run: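 Luminescent readout of luciferin produced by CYP3A4 (20 nM) dealkylation of Luciferin-PPXE, 25 uM (its KM). NADPH-driven reaction ran 60 min at RT after 10 min compound preincubation; data scaled to 57 uM ketoconazole as 100% inhibition.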

[10] = biological target: Cytochrome P450 3A4 (Homo sapiens) (UniProt P08684); test: qHTS Assay for Activators of Cytochrome P450 3A4 (AID 885); note: potency is the fitted concentration of half-maximal effect; nearly all actives have a fitted effect of over 65% in size
How it was run: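 Activators are scored by enhanced luminescence from CYP3A4 conversion of luciferin-PPXE (25uM, equal to KM) to luciferin, after 60 min at RT with an NADPH-regenerating system.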

[11] = qHTS Assay for Lipid Storage Modulators (AID 1519; calls by dose curve); details: Drosophila S3 cells, BODIPY lipid droplet/cell ratio, laser cytometry, cells loaded with oleic acid
How it was run: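 Cells seeded at 5,000 per well were treated with compounds over a concentration series and loaded with oleic acid (400 uM, as added). Lipid droplet fluorescence (488 nm excitation, 500-530 nm channel) was read by laser-scanning cytometry and normalized to 20 uM Triacsin C.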

[12] = biological target: ATP-dependent 6-phosphofructokinase (Trypanosoma brucei brucei) (UniProt O15648); test: qHTS Assay to Find Inhibitors of T. brucei phosphofructokinase: hit validation (AID 492961)
ATP-dependent 6-phosphofructokinase (Trypanosoma brucei brucei), sequence (O15648 whole entry, looked up): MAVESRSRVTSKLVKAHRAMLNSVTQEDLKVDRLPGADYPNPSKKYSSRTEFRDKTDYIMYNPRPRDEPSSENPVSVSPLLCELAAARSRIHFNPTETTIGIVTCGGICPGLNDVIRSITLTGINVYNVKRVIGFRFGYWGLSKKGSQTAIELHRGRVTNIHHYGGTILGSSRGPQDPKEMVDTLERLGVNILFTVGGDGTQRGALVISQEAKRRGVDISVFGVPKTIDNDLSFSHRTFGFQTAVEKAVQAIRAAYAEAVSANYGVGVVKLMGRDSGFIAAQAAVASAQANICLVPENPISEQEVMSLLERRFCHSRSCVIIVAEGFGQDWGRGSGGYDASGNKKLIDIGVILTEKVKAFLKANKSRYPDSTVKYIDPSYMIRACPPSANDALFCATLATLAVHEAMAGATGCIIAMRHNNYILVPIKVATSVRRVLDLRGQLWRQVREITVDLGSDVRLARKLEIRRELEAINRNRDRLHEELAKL
How it was run: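 Compounds titrated; %activity normalized to 0x and 1x enzyme controls, curve-fitted. Readout: ADP-Glo luminescence after 45 min room-temperature reaction of 1.25 nM PFK, 0.1 mM ATP, 0.5 mM F6P, pH 8.0.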

[13] = biological target: Luciferin 4-monooxygenase (Photinus pyralis) (UniProt P08659); test: Biochemical firefly luciferase enzyme assay for NPC (AID 624030);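 note: purified P. pyralis luciferase at 10 nM with luciferin and ATP substrate; 0% = DMSO and -100% = full luciferase inhibition by PTC124 control; nearly all actives have a fitted effect of over 70% in size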
Luciferin 4-monooxygenase (Photinus pyralis), sequence (P08659 whole entry, looked up): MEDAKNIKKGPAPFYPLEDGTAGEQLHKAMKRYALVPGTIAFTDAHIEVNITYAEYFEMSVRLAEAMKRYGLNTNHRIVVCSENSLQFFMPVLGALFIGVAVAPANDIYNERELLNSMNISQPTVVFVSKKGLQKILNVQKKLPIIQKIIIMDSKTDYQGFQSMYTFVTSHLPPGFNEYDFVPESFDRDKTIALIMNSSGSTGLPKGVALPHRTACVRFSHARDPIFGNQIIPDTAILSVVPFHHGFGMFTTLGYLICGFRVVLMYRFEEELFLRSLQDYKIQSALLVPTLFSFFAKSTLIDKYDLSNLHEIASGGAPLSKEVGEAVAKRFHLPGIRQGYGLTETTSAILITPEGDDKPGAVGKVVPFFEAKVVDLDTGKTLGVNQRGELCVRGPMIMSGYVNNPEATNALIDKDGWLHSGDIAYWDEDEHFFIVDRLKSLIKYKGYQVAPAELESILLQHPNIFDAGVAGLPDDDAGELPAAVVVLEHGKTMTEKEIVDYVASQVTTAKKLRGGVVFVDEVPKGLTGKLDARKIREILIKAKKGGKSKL
How it was run: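 Purified P. pyralis luciferase at 10 nM in 50 mM Tris Acetate (final), luminescence read within 5 minutes of enzyme addition to compounds. Activity normalised to PTC124 versus DMSO; concentration-response curves classed by r2, magnitude and activity.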

[14] = S16 Schwann cell viability assay (CellTiter-Glo assay) (AID 624031);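 note: native untransfected S16 rat Schwann cells; cellular ATP luminescence as a viability measure; plate controls were DMSO-treated cells for no effect and cell-free wells for full effect; nearly all actives have a fitted effect of over 70% in size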
How it was run: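 Following overnight culture in 10% FBS DMEM, parental S16 rat Schwann cells are dosed for 24 h at 37 °C. Viability is read as CellTiter-Glo luminescence and expressed as % activity relative to DMSO (0%) and no-cell wells.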

[15] = S16 Schwann cell PMP22 intronic element firefly luciferase assay (AID 624032);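 note: plate controls were DMSO for no effect and PTC124 positive control mean for full effect; nearly all actives have a fitted effect of over 30% in size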
How it was run: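 Rat S16 Schwann cells stably carrying firefly luciferase driven by a PMP22 intronic element, in 10% FBS, treated 24 h at 37 C. ONE-Glo luminescence normalized to PTC124 control and DMSO (0%); curves classed by r2, magnitude and activity.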

[16] = S16 Schwann cell PMP22 intronic element beta-lactamase assay (AID 624044; calls by dose curve;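 note: 0% = DMSO and -100% = potassium clavulanate positive control; nearly all actives have a fitted effect of over 15% in size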)
How it was run: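 Beta-lactamase reporter under a PMP22 intronic regulatory element in stable S16 rat Schwann cells; 24 h compound exposure. 460 nm blue signal normalized between DMSO (0%) and potassium clavulanate, with 535 nm FRET tracking viability; curves classed by r2 and response.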

[17] = qHTS profiling for inhibitors of Plasmodium falciparum proliferation (AID 504749);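 note: 0% = DMSO vehicle and full inhibition = artemisinin control; nearly all actives have a fitted effect of over 60% in size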; details: P. falciparum in erythrocytes, SYBR Green DNA, 72 h, at 12.8 µM (top of the series)
How it was run: (§1)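 SYBR Green fluorescence (ex 485 nm, em 535 nm) reports parasite DNA after 72 h compound exposure of infected red cells at 0.3% parasitemia, 2.5% hematocrit; signal normalized to 0.29 uM artemisinin and vehicle wells.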

3D7 = test: as above; details: P. falciparum in erythrocytes, SYBR Green DNA, 72 h; series mostly up to 12.8 µM
How it was run: as §1

7G8 = test: as above; details: P. falciparum in erythrocytes, SYBR Green DNA, 72 h; series mostly up to 12.8 µM
How it was run: as §1

AA1029 = test: as above; details: P. falciparum in erythrocytes, SYBR Green DNA, 72 h; series mostly up to 12.8 µM
How it was run: as §1

AS120 = test: as above; details: P. falciparum in erythrocytes, SYBR Green DNA, 72 h; series mostly up to 28.7 µM
How it was run: as §1

ATS189 = test: as above; details: P. falciparum in erythrocytes, SYBR Green DNA, 72 h; series mostly up to 12.8 µM
How it was run: as §1

ATS95 = test: as above; details: P. falciparum in erythrocytes, SYBR Green DNA, 72 h; series mostly up to 12.8 µM
How it was run: as §1

C2A = test: as above; details: P. falciparum in erythrocytes, SYBR Green DNA, 72 h; series mostly up to 12.8 µM
How it was run: as §1

CP185 = test: as above; details: P. falciparum in erythrocytes, SYBR Green DNA, 72 h; series mostly up to 12.8 µM
How it was run: as §1

CP191 = test: as above; details: P. falciparum in erythrocytes, SYBR Green DNA, 72 h; series mostly up to 12.8 µM
How it was run: as §1

CP194 = test: as above; details: P. falciparum in erythrocytes, SYBR Green DNA, 72 h; series mostly up to 12.8 µM
How it was run: as §1

CP201 = test: as above; details: P. falciparum in erythrocytes, SYBR Green DNA, 72 h; series mostly up to 12.8 µM
How it was run: as §1

CP203 = test: as above; details: P. falciparum in erythrocytes, SYBR Green DNA, 72 h; series mostly up to 12.8 µM
How it was run: as §1

CP211 = test: as above; details: P. falciparum in erythrocytes, SYBR Green DNA, 72 h; series mostly up to 12.8 µM
How it was run: as §1

CP215 = test: as above; details: P. falciparum in erythrocytes, SYBR Green DNA, 72 h; series mostly up to 28.7 µM
How it was run: as §1

CP217 = test: as above; details: P. falciparum in erythrocytes, SYBR Green DNA, 72 h; series mostly up to 12.8 µM
How it was run: as §1

CP237 = test: as above; details: P. falciparum in erythrocytes, SYBR Green DNA, 72 h; series mostly up to 12.8 µM
How it was run: as §1

CP238 = test: as above; details: P. falciparum in erythrocytes, SYBR Green DNA, 72 h; series mostly up to 12.8 µM
How it was run: as §1

CP247 = test: as above; details: P. falciparum in erythrocytes, SYBR Green DNA, 72 h; series mostly up to 12.8 µM
How it was run: as §1

CP250 = test: as above; details: P. falciparum in erythrocytes, SYBR Green DNA, 72 h; series mostly up to 12.8 µM
How it was run: as §1

C/C=C\C(=O)N(CC)c1ccccc1C
inactive: activity change, negative = inhibition [1] -1.59% [at 17.2 µM] | Potency [2] | activity change, negative = inhibition [3] -0.257% [at 17.2 µM] | activity, negative = inhibition [4] 4.14% [at 17.2 µM] | Potency [5] > 20.6 µM | Potency [6] > 20.6 µM | Potency [7] | Potency [8] | Potency [9] | activity change, negative = inhibition ([11]; at 25.7 µM (top of the series)) -4.01% | outcome [12] | outcome [13] | Potency [14] | Potency [15] | outcome [16] | activity, negative = inhibition ([17]; parasite line A) 6.96% | activity, negative = inhibition ([17]; parasite line B) 1.34% | Potency (3D7) | Potency (7G8) | Potency (AA1029) | Potency (AS120) | Potency (ATS189) | Potency (ATS95) | Potency (C2A) | Potency (CP185) | Potency (CP191) | Potency (CP194) | Potency (CP201) | Potency (CP203) | Potency (CP211) | Potency (CP215) | Potency (CP217) | Potency (CP237) | Potency (CP238) | Potency (CP247) | Potency (CP250)
-17.7%: max response ([11]; measured here: lipid channel max response)
-15.1%: max response ([11]; measured here: cell count channel max response)
active: Potency [10] 7.94 µM
